Screening data (PubChem BioAssay)
Rows were chosen to be rich in hits. Some 6.8% of all compounds tested hit in one or more screens of this group.
KB-3-1 cytotox – qHTS assay for MDR1-selective chemotherapeutics: Primary screen using the parental adenocarcinoma cell KB-3-1; actives 1.4% (n = 400,000); Potency, µM (series often up to 46.1 µM), hits mostly cytotoxic; KB-3-1 viability, CellTiter-Glo ATP luminescence, 72 h; further: on the % scale 0 is the no-effect control and ±100 the full control effect; nearly all actives have a fitted effect of over 60% in size
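Cells are dispensed, compounds pinned in, plates held at 37 °C for 72 h, then CellTiter-Glo is added and luminescence read after 10 minutes. Cell line: parental KB-3-1 in phenol-red-free DMEM, 10% FBS.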
MCF10A rerep – A quantitative high throughput screen for small molecules that induce DNA re-replication in MCF 10a normal breast cells. MCF 10A DNA re-replication, Hoechst nuclear intensity, 48 h. Potency, µM (top dose mostly 46.1 µM), without a hit: at the highest dose activity, positive = re-replication, usual class: activators. actives 2.9% (n = 350,000). AID 624296, 2012; further: % of control where 0% means no effect; nearly all actives have a fitted effect of over 50% in size
KB-V1 MDR tox – qHTS assay for MDR1-selective chemotherapeutics: Primary screen using the drug-selected MDR subline cells KB-V1. actives 3.4% (n = 400,000). KB-V1 MDR cells viability, CellTiter-Glo, 72 h. Potency, µM (series often up to 46.1 µM), most hits filed as cytotoxic; further: on the % scale 0 is the no-effect control and ±100 the full control effect; nearly all actives have a fitted effect of over 60% in size
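Cells of the MDR subline KB-V1 are plated, dosed with compound at multiple concentrations, and incubated 72 h at 37 degrees C; CellTiter-Glo is then added and luminescence read after 10 min.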
SW480 rereplic – A quantitative high throughput screen for small molecules that induce DNA re-replication in SW480 colon adenocarcinoma cells | SW480 DNA re-replication, Hoechst DNA content imaging, 48 h | Potency, µM (highest dose often 46.1 µM), for inactives: at the top dose re-replication activation, most hits filed as activators | actives 1.8% (n = 340,000); further: % of control where 0% means no effect; nearly all actives have a fitted effect of over 55% in size
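Image-based DNA-content assay: after two days of treatment, nuclei were labelled with the DNA dye Hoechst and imaged, and hits were compounds raising the count of nuclei showing high fluorescence intensity.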
PTAP TSG101 blk – qHTS Assay for Iinhibitors of HIV-1 Budding by Blocking the Interaction of PTAP/TSG101; Fluorescence polarization, FITC-PTAP peptide / Tsg101 binding; Potency, µM (doses to about 115 µM), for the others: at the top dose activity change, negative = inhibition, usual class: inhibitors; 340,000 tested, under 10 active; active means well fitted inhibition curve with a large enough effect in the main read-out, with a control signal flat, not every such curve was filed as active; inconclusive means small, poorly fitted or top-dose-only effect, or effect the other way, or a change in a side signal; inactive means no such curve, though single readings can be large or run the other way; further: % of control where 0% means no effect
Target sequence (Q99816 whole entry, looked up): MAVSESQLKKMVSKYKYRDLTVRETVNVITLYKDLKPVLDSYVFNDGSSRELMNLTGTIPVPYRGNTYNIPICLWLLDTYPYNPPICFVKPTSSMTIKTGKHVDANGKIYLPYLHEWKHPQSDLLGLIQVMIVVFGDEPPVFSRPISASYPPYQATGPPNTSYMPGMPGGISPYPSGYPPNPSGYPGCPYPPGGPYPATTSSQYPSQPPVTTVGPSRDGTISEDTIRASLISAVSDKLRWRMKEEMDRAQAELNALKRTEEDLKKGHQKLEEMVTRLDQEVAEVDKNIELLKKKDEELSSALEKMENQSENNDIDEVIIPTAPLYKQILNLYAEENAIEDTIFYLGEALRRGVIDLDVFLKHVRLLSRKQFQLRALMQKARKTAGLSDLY
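Compounds were pin-transferred onto Tsg101 binding domain (10 uM final) in HEPES pH 7.5 buffer, then FITC-PTAP peptide was added at 50 nM final. After 20 min at RT, polarization reported peptide displacement across a qHTS concentration series.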
PINK1 modulator – A Quantitative High throughput Screen to Identify Chemical Modulators of PINK1 Expression; actives 0.2% (n = 410,000); Potency, µM (titrated, usually from 76.6 µM), inactives show top-dose activation (PINK1 increase), actives largely listed as activators; PINK1 immunofluorescence, high-content cytometry, 24 h; active means well fitted activation curve with a large enough effect; inconclusive means small, poorly fitted or top-dose-only effect; cell line not stated here; further: % of control where 0% means no effect; nearly all actives have a fitted effect of over 65% in size
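Stable cell line treated 24 h with compounds at 5 concentrations (CCCP controls), then fixed and immunostained for PINK1 plus nuclear and cell stains; PINK1 immunofluorescence quantified by laser-scanning microplate cytometry.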
Numbers without * were called inactive; i = inactive; ? = inconclusive; nt = no result given; [ ] = remark or other dose. Unless noted, the call rests on the fitted dose curve; in most records, active means well fitted curve in the direction sought with a large enough effect; inconclusive means small, poorly fitted or top-dose-only effect, or another doubt; inactive means no such curve, though single readings can be large; an effect the other way counts as inactive or inconclusive. Potency means the concentration at half of the fitted maximal effect.

SMILES	KB-3-1 cytotox	MCF10A rerep	KB-V1 MDR tox	SW480 rereplic	PTAP TSG101 blk	PINK1 modulator
Cc1cc(C)cc(OCCSc2nc3ccc(NC(=O)COc4ccccc4)cc3s2)c1	i	nt	i	nt	nt	-0.3%
O=C1/C(=C\c2ccccn2)SC(=S)N1Nc1ncc(C(F)(F)F)cc1Cl	?	2.1%	i	-4.3%	0.7%	2.8%[38.3 µM]
Cc1[nH]c2c(C)cccc2c1CCNC(=O)c1cc2ccccc2oc1=O	i	nt	i	nt	nt	2.5%
N#Cc1ccc(N2Cc3ccccc3C2=NC(=O)c2cccs2)cc1	i	-2.1%	18.4µM*	25.2%	1.4%	-3.9%
CCc1ccccc1NC(=O)CC(c1ccc(OC)cc1)n1cccc1 (centres undefined)	i	?	7.31µM*	-52.2%	-0.1%	-0.7%
CSc1ccccc1NC(=O)CN(c1cccc(C)c1)S(C)(=O)=O	i	-0.9%	i	-6.0%	-5.7%	-0.2%[38.3 µM]
CCN1CCC(N(Cc2ccc3c(c2)OCO3)C(=O)Nc2cc(Cl)ccc2C(=O)OC)CC1	16.4µM*	nt	?	nt	nt	5.0%
Cc1ccc2c(c1)[C@H]1[C@H](CO2)[C@H](c2ccccc2)[C@]2(C)C(=O)Nc3cc(F)c(F)cc3C(=O)N12	?	5.17µM*	i	23.1µM*	3.1%	8.2%
CC(C)n1nc(C(=O)Nc2nnc(SCc3c(Cl)cccc3Cl)s2)c2ccccc2c1=O	i	?	i	?	-3.2%	5.62µM*
CCn1c2ccccc2c2nnc(SCC(N)=O)nc21	i	-3.9%	i	-7.6%	-6.9%	nt
CC(=O)Nc1ccc(S(=O)(=O)NCCSCc2c(Cl)cccc2Cl)cc1	9.2µM*	23.1µM*	5.8µM*	6.4%	-9.4%	1.5%[38.3 µM]
CO[C@]1(NC(=O)[C@H](C(=O)O)c2ccc(O)cc2)C(=O)N2C(C(=O)O)=C(CSc3nnnn3C)CO[C@H]21	nt	-6.7%[20.6 µM]	nt	1.0%[20.6 µM]	nt	nt
COCCCNc1nnc(Cc2ccc(Cl)cc2)c(=O)[nH]1	?	0.517µM*	i	?	0.0%	3.9%
CN(c1ccccc1)S(=O)(=O)c1cccc(NC(=O)CSc2nnc(N)s2)c1	?	-5.2%	?	-9.8%	1.0%	-1.6%
Cc1ccc(/C=C/c2nc3ccccc3s2)s1	?	?	i	10.6%	-1.3%	0.4%
O=P(O)(CCc1ccncc1)CN1CCCCC1	i	5.8µM*	i	?	-0.6%	nt
CC1CCN(c2[nH]c(=S)c(C#N)c3c2CCCC3)CC1	i	-4.8%	i	-1.0%	-1.4%	1.0%[38.3 µM]
CCc1ccc(OCC(=O)Nc2ccncc2)c(Br)c1	?	?	9.2µM*	?	-5.4%	6.5%
COc1ccc(CCn2c(C3CCCCC3)nc3c(c(=O)c4ccccc4n3C)c2=O)cc1	?	3.66µM*	18.4µM*	-22.0%	4.6%	2.5%
COc1cccc2c1OC[C@@H](CO)[C@H]2N(C)C(=O)Nc1ccc(Cl)cc1	i	15.8%	14.6µM*	4.2%	-4.8%	8.1%[38.3 µM]
Cc1ccc(CN2C(=O)N/C(=C\c3ccc(N4CCOCC4)cc3)C2=O)cc1	i	15.5%	i	14.6µM*	0.9%	?
Cc1ccc(-c2cc(-c3ccccc3C)[nH]n2)c(O)c1	20.6µM*	?	13µM*	?	-4.8%	0.9%
CC(C)Cn1c(-c2ccccc2Cl)nc2ccccc21	i	nt	i	nt	nt	0.3%
Fc1cccc(Cl)c1CN1CCN(c2nc3ccccc3s2)CC1	i	16.4µM*	i	11.5%	1.3%	1.7%
Cc1ccc(CNC(=O)Cn2ccn(-c3cccc(Cl)c3)c(=O)c2=O)cc1	nt	nt	nt	nt	nt	0.7%
SMILES	KB-3-1 cytotox	MCF10A rerep	KB-V1 MDR tox	SW480 rereplic	PTAP TSG101 blk	PINK1 modulator
COc1cc(OC)cc(-c2c(-c3cccs3)c3cc(-c4ccc(C(N)=O)cc4)ccc3n2C)c1	?	16.4µM*	i	?	-0.9%	0.8%
CC1=C(C(=O)OCc2ccccc2)C(/C=C/c2ccccc2)NC(=S)N1 (centres undefined)	i	23.1µM*	?	9.9%	0.0%	3.7%
Cc1ccc(S(=O)(=O)NC(=O)NC2CCCC2)cc1	nt	14.6%	nt	-1.6%	nt	nt
O=S(=O)(Nc1ccc(-c2ccc(N3CCCCC3)nn2)cc1)c1ccc(OC(F)(F)F)cc1	i	nt	?	nt	nt	2.7%
CCC(=O)N1c2ccc(S(=O)(=O)CCC(=O)NCc3ccc(OC)cc3)cc2CC1C (centres undefined)	i	nt	i	nt	nt	0.7%
O=C(NC1CCCCCC1)c1cc2c(=O)n3ccccc3nc2s1	i	20.6µM*	i	18.4µM*	-0.9%	7.9%
CCOC(=O)c1c(NC(=O)c2c(-c3ccccc3)noc2C)sc(C)c1-c1ccccc1	2.06µM*	?	6.51µM*	?	-7.7%	3.4%
CNC(=O)c1ccc(CSc2nc3ccncc3n2Cc2ccc(C)cc2)cc1	i	nt	i	nt	nt	-0.1%
Cc1cc(C(=O)COC(=O)c2ccc(NC(=O)CC#N)cc2)c(C)n1CC(F)(F)F	i	nt	i	nt	nt	0.2%
COCCCCOc1cc2nc(N3CCCN(C)CC3)nc(NC3CCN(C)CC3)c2cc1OC	nt	nt	nt	nt	nt	-0.3%
CCc1c(C)nc2ncnn2c1N1CCC(C(=O)NCc2cccc(OC)c2)CC1	?	0.1%	23.1µM*	-7.9%	-6.3%	2.5%[38.3 µM]
Cc1ccc(-c2cn3cccnc3n2)cc1NC(=O)c1c(-c2ccccc2Cl)noc1C	11.6µM*	?	4.61µM*	?	-9.7%	3.2%
FC(F)(F)c1cccc(Sc2nc(-c3ccccc3)nnc2C(F)(F)F)c1	20.6µM*	7.31µM*	?	?	-5.2%	-0.2%
Cc1cc(C)cc(-n2ccnc2SCC(=O)Nc2cccc3ccccc23)c1	i	nt	i	nt	nt	-3.6%
COc1ccc(-n2nnnc2SCC(=O)Nc2cc(OC)c([N+](=O)[O-])cc2C)cc1	i	4.61µM*	i	1.8%	-0.2%	3.1%
COc1ccc2cc(-c3nc4ccc(C(=O)O)cc4[nH]3)c(=O)oc2c1	i	nt	i	nt	nt	-0.4%
